Test [1] in a line: compounds binding Alexa647 anti-His antibody – biochemical, small-molecule microarray, 635 nm fluorescence, artefact control for SMM control protein annotation, primary screen (AID 1128).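 Note: score merges feature fluorescence with signal-to-noise for each printed compound spot.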 The settings on record: higher = more signal.
Test [2] relates to Human papillomavirus type 1a E7 protein (residues 1-88). The test is described as follows: HPV1a E7 small-molecule binders, primary screen, biochemical, small-molecule microarray, residues 1-88, 635 nm (AID 1129). Conditions: small-molecule microarray binding, fluorescence 635 nm; higher = more signal.
The target in test [3] is Focal adhesion kinase 1 (Homo sapiens) (UniProt Q05397). The experiment in a line: PTK2 protein binding on printed compound slides – biochemical, small-molecule microarray, 635/667 nm fluorescence, BSA, DTT, primary screen (AID 1130).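 Note: composite of spot emission at 667 nm and signal to noise over triplicate slides.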 Conditions: 635 nm fluorescence, higher = more signal.
Chain of Focal adhesion kinase 1 (Homo sapiens) (Q05397 whole entry, looked up): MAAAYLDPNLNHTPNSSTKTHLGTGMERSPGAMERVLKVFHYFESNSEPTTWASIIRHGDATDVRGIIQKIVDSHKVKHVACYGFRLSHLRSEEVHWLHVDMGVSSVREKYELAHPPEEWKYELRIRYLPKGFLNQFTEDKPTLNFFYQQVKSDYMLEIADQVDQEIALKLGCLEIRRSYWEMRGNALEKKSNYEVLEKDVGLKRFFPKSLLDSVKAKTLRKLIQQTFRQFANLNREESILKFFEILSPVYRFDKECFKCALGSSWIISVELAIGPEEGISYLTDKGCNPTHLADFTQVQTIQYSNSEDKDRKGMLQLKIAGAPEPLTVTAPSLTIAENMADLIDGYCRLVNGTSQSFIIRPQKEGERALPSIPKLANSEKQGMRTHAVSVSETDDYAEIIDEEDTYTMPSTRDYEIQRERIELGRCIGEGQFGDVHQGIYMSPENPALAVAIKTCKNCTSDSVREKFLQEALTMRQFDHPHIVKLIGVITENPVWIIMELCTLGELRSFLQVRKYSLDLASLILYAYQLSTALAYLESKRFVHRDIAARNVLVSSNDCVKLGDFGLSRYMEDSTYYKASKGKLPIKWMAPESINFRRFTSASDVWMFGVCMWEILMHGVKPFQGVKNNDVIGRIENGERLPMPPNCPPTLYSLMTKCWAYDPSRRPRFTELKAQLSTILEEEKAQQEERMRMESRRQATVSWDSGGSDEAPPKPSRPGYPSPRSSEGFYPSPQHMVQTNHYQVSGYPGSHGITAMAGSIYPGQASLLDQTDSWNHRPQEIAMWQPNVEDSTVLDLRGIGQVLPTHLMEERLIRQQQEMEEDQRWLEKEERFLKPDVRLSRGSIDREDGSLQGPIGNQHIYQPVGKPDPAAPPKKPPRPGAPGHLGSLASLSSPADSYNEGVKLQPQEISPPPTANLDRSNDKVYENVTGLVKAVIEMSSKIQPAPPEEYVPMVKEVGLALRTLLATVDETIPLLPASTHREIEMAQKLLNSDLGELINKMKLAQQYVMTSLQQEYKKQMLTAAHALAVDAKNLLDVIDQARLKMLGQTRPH
For test [4], the system named is Fibrinogen (Alexa647-labelled). The test is described as follows: Alexa647-fibrinogen binding to printed small molecules – biochemical, small-molecule microarray, 635/667 nm fluorescence, artefact control for SMM control-protein annotation, profiling panel (AID 1131).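 Note: z-score merges 667 nm fluorescence with per-spot signal-to-noise over triplicate slides.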 The settings on record: fibrinogen-A647 binding fluorescence, higher = more signal.
In test [5] the target is Follistatin (Homo sapiens) (UniProt P19883). The test is described as follows: FST protein binding to printed compounds – biochemical, small-molecule microarray, 635/667 nm fluorescence, primary screen (AID 1132). Conditions: 635 nm fluorescence, higher = more signal.
Chain of Follistatin (Homo sapiens) (P19883 whole entry, looked up): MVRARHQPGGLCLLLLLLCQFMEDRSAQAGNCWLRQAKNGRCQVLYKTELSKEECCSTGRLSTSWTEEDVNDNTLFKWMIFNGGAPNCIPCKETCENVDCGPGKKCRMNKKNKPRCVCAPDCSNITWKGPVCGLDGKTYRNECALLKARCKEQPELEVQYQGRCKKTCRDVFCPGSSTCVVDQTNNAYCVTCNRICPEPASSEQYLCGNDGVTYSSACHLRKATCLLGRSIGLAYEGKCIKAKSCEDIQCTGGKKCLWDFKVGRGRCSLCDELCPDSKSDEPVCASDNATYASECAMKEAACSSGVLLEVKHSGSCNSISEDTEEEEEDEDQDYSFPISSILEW
In test [6] the target is Fibroblast growth factor 2 (Homo sapiens) (UniProt P09038). The test is described as follows: basic fibroblast growth factor binding to printed compounds – biochemical, small-molecule microarray, 635/667 nm fluorescence, primary screen (AID 1133). The settings on record: FGF2, fluorescence 635/667, higher = more signal.
Chain of Fibroblast growth factor 2 (Homo sapiens) (P09038 whole entry, looked up): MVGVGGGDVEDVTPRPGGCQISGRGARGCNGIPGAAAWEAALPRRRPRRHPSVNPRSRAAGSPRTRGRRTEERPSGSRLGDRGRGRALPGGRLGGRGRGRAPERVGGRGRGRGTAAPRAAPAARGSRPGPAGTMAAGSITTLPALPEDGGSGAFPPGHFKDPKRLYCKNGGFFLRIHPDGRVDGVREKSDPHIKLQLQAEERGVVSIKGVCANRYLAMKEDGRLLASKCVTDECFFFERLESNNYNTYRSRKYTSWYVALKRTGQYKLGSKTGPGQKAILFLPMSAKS
A short description of test [7]: JC-1 mitochondrial potential readout, lung cancer cells – cell-based, A549, JC-1 fluorescence, basal, 24 h, 100 nL, profiling panel (AID 1138).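 Note: A549 lung adenocarcinoma cells under basal conditions with no added stimulus; test concentration not given here.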 The settings on record: higher = more signal.
A further test has as its system Lefty1. The test is described as follows: Lefty1 protein binding to printed compounds – biochemical, small-molecule microarray, 635/667 nm fluorescence, primary screen (AID 1139). The settings on record: fluorescence 635/667, higher = more signal.
Test [8] concerns wheat germ agglutinin (Triticum aestivum), Alexa647-labelled. The test is described as follows: Alexa647-WGA lectin binding to printed small molecules – biochemical, small-molecule microarray, 635/667 nm fluorescence, artefact control for SMM control-protein annotation, profiling panel (AID 1140).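 Note: score merges 667 nm feature emission with signal to noise over triplicate slides.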 Conditions: WGA-A647 binding, 635 nm fluorescence, higher = more signal.
The target in test [9] is Luciferin 4-monooxygenase (Photinus pyralis) (UniProt P08659). The test is described as follows: inhibition of purified Photinus pyralis luciferase – biochemical, luminescence, purified enzyme, 2006 set, primary screen (AID 1141).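 Note: cell-free assay with purified firefly luciferase at 100 ng per well in PBS; test concentration not given here.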 Conditions: purified firefly luciferase, SteadyGlo luminescence, 30 min; higher = more signal, called active from +8 up or from −8 down.
Chain of Luciferin 4-monooxygenase (Photinus pyralis) (P08659 whole entry, looked up): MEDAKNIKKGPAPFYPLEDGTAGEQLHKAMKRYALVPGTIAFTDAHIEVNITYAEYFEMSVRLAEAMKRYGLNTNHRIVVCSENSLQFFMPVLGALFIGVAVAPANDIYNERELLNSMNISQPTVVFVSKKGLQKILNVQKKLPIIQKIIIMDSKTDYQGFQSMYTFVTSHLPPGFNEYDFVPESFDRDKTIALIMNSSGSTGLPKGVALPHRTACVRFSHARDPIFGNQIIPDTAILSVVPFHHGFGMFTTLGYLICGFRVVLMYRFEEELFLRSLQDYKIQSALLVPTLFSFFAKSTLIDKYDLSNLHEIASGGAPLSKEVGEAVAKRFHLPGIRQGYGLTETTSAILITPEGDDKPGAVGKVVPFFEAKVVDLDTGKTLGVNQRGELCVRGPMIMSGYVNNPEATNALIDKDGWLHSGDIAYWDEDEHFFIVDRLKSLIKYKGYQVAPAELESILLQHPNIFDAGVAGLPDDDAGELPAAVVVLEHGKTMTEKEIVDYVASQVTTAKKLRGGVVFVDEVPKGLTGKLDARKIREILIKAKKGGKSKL
The test system of test [10] is Wnt5a (protein binding on small-molecule microarray). The test is described as follows: small molecules binding Wnt5a protein – biophysical, small-molecule microarray, 635/667 nm fluorescence, primary screen (AID 1142).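 Note: fluorescence read at 667 nm with signal to noise per printed feature.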 Conditions: 635 nm fluorescence, higher = more signal.
Test [11] in a line: ATP-based viability of Huh7 replicon cells – cell-based, CellTiter-Glo luminescence, basal, 48 h, cytotoxicity control for HCV replication inhibitor project, primary screen (AID 1143).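 Note: Huh7 hepatoma cells carrying a hepatitis C replication reporter with no stimulus; test concentration not given here.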 The settings on record: higher = more signal, called active from +8 up or from −8 down.
The nature of test [12]: Pseudomonas biofilm growth suppression – PAO1 strain, BacTiter-Glo luminescence, LB-PBS, primary screen (AID 1144). Conditions: P. aeruginosa PAO1 biofilm, 12 h, higher = more signal.
The nature of test [13]: basal CRE-LacZ reporter activity in PC12 – cell-based, unstimulated, primary screen (AID 1145). Conditions: no forskolin, luminescence, 4.5 h, higher = more signal, called active from +8 up or from −8 down.
The nature of test [14]: forskolin-driven CRE-LacZ activity in PC12 – cell-based, CRE-LacZ reporter, forskolin-stimulated, primary screen (AID 1146).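 Note: PC12 cells with 6xCRE LacZ reporter stimulated by forskolin 10 µM; beta-galactosidase reporter signal reflecting CREB driven transcription.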 The settings on record: luminescence, 4.5 h, higher = more signal, called active from +8 up or from −8 down.
The target in test [15] is Streptavidin (Streptomyces avidinii) (UniProt P22629). The experiment in a line: compounds binding control protein streptavidin – biophysical, small-molecule microarray, 635/667 nm fluorescence, artefact control for SMM compound annotation, primary screen (AID 1147).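 Note: signal reflects streptavidin binding to arrayed compounds as a control protein.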 The settings on record: higher = more signal.
Chain of Streptavidin (Streptomyces avidinii) (P22629 whole entry, looked up): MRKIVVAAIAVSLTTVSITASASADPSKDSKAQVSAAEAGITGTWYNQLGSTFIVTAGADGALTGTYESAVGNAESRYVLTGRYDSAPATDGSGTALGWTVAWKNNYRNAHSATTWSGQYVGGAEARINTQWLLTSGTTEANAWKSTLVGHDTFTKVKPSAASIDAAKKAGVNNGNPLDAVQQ
Test [16] can be described thus: probe aInhba binding on compound microarray – biochemical, small-molecule microarray, 635/667 nm fluorescence, primary screen (AID 1148).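 Note: score merges 667nm spot fluorescence with signal-to-noise for antibody binding to printed compounds.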 Conditions: higher = more signal.
For test [17], the target named is Torsin-1A (Homo sapiens) (UniProt O14656). The test is described as follows: TOR1A wild-type binding on microarray – cell lysate, small-molecule microarray, lysate, 635/667 nm, primary screen (AID 1149). Conditions: COS7 hTOR1A-WT lysate, 635 nm fluorescence, higher = more signal.
Chain of Torsin-1A (Homo sapiens) (O14656 whole entry, looked up): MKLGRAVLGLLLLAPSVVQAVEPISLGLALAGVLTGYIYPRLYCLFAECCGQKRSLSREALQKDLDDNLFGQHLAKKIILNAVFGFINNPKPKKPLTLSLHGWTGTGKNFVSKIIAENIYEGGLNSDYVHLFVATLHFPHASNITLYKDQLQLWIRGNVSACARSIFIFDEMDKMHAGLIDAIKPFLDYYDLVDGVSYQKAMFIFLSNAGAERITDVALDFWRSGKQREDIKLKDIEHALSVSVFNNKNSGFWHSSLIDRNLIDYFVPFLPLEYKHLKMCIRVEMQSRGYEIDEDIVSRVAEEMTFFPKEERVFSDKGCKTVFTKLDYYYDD
Test [18] has the same target. The experiment in a line: torsin A mutant lysate binding on microarrays – cell lysate, small-molecule microarray, COS7 lysate, 635/667 nm fluorescence, primary screen (AID 1150).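 Note: score pools 667 nm emission and signal to noise measuring lysate protein binding.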 The settings on record: COS7 hTOR1A mutant lysate, 635 nm fluorescence, higher = more signal.
For test [19], the system named is Sonic hedgehog protein (Shh). The test is described as follows: Sonic hedgehog microarray binding compounds – biochemical, small-molecule microarray, 635/667 nm fluorescence, primary screen (AID 1151).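 Note: Shh protein binding to compounds spotted on small-molecule microarray slides; score combines spot fluorescence intensity with signal-to-noise across triplicate slides.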 The settings on record: 635 nm fluorescence, higher = more signal.

Each structure is given as a SMILES string. Active and inactive are the calls of the source. Unless noted, the rule behind the calls is not given here.

Consider `C=CCOC(=O)[C@H]1[C@@H]2C(=O)O[C@@H](c3ccccc3)[C@@H](c3ccccc3)N2[C@@H](c2ccc(OCCOC(=O)[C@H]3C[C@H]4C(=O)NCC(=O)N4[C@H]3c3cccc(OCCO)c3)cc2)[C@]12C(=O)Nc1ccc(I)cc12`, for which the composite z-score in [1] is 0.844; in [2] it was 1.06; in [3] it was 0.835; in test [4], 0.494; in test [5], 1.41; in [6], 1.37. In addition, the composite z-score is 1.5 in the test on Lefty1; 0.288 in test [8]; 0.984 in test [10]; 0.0708 in test [15]; 0.434 in [16]; 0.418 with Torsin-1A (Homo sapiens) [17]. Further, the composite z-score was determined as 0.83 with Torsin-1A (Homo sapiens) [18] and 1.94 in [19]. Besides, the z-score in [7] was -0.715; in [9] it was -0.919 (inactive); in test [11], -0.469 (inactive); in test [12] it was -0.282 (inactive); in [13] it was 0.423 (inactive); in test [14], -0.142 (inactive).

Consider `C=CCOC(=O)[C@@H]1[C@H]2C(=O)O[C@H](c3ccccc3)[C@H](c3ccccc3)N2[C@H](c2ccc(OCCOC(=O)[C@@H]3C[C@@H]4C(=O)N[C@@H](CC(C)C)C(=O)N4[C@@H]3c3ccc(O)cc3)cc2)[C@@]12C(=O)Nc1ccc(I)cc12`, for which the composite z-score in test [1] was 1.52; in [2], 1.2; in test [3], 0.601; in test [4] it was 0.666; in [5] it was 1.44; in test [6], 1.26. Further, the composite z-score in the test on Lefty1 was 1.44; in test [8] it was 0.182; in test [10], 0.601; in test [15], 0.834; in [16], 1.27; with Torsin-1A (Homo sapiens) [17] it was 0.271. Further, the composite z-score worked out at 0.506 with Torsin-1A (Homo sapiens) [18] and 2.2 in test [19]. Moreover, the z-score in test [7] was -1.58; in test [9] it was -0.248 (inactive); in test [11] it was -0.259 (inactive); in test [12], -0.282 (inactive); in [13], -0.655 (inactive); in [14], -1.23 (inactive).

In the case of `CCCCC(=C=CC[C@@H](O)c1ccc(OCCO)cc1)CCO`, the composite z-score in test [1] was determined as 1.83; in test [2], 0.407; in test [3], 0.814; in test [4] it was 0.0258; in test [5] it was 0.66; in test [6], 0.329. For the same molecule, the composite z-score was 0.452 in the test with Lefty1; 1.16 in test [8]; -0.032 in [10]; -0.217 in [15]; 0.0342 in test [16]; 0.112 with Torsin-1A (Homo sapiens) [17]. The composite z-score in the test with Torsin-1A (Homo sapiens) [18] came to 0.654; in test [19], 0.98. Further, the z-score was 1.57 in test [7]; -1.91 (inactive) in test [9]; -1.75 (inactive) in test [11]; 0.234 (inactive) in test [12]; 7.73 (inactive) in [13]; -0.882 (inactive) in [14].

Turning to `CCCN1C(=O)[C@@]2(c3ccc([N+](=O)[O-])cc3)CC(=O)N(C3CCCCC3)[C@@H]2c2ccc(CO)cc21`, the composite z-score in test [1] is 0.993; in test [2], -0.281; in test [3], 0.584; in test [4] it was -0.138; in test [5] it was 1.2; in test [6], 1.08. The composite z-score was 0.466 with Lefty1; 0.198 in test [8]; 0.0899 in test [10]; -0.397 in test [15]; -0.168 in [16]; 0.515 with Torsin-1A (Homo sapiens) [17]. Besides, the composite z-score with Torsin-1A (Homo sapiens) [18] is -0.187; in [19] it was 1.08. Further, the z-score in test [7] is -0.755; in test [9] it was 0.289 (inactive); in test [11], 0.677 (inactive); in [12], -0.0723 (inactive); in test [13] it was 0.389 (inactive); in [14], -0.131 (inactive).

`COc1ccc([Si](C)(C)[C@H]2[C@H](CCO)O[C@@]3(C(=O)N(Cc4ccccc4)c4ccc(NC(=O)[C@H](C)O)cc43)[C@@H]2C)cc1`: the composite z-score in test [1] was 0.779; in test [2], 1.16; in test [3] it was 0.361; in [4], 0.967; in [5], 0.578; in test [6], -0.145. For the same molecule, the composite z-score in the test on Lefty1 came to 0.575; in test [8], 0.75; in test [10], 0.571; in test [15] it was 0.0684; in test [16] it was 0.0659; with Torsin-1A (Homo sapiens) [17] it was 0.569. The figures for the composite z-score (with Torsin-1A (Homo sapiens) [18]; in test [19]) were 0.437 and 1.33, respectively. Besides, the z-score is -0.924 in [7]; -0.355 (inactive) in [9]; -7.85 (inactive) in test [11]; -1.29 (inactive) in test [12]; 20.8 (active) in [13]; 1.12 (inactive) in test [14].
